PubChem BioAssay (NCATS)
Results filed as inconclusive are left out. Active and inactive are the calls of the source. Calls come from the whole dose curve; as a rule, active = well fitted inhibition curve with a large enough effect; inconclusive = small, poorly fitted or top-dose-only effect; inactive = flat fitted curve, though single readings scatter.

What was measured:
Assay in all cases: Cytotoxic Profiling of Annotated Libraries Using Quantitative High-Throughput Screening (AID 1296008); note: nearly all actives have a fitted effect of over 60% in size
Conditions in all cases: Five cell lines viability, CellTiter-Glo ATP luminescence, 48-72 h; max response: stronger effect = lower value
CRL-7250 = normal cell line; tested on: CRL-7250
Summary of the method: (§1)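 Cytotoxicity was measured as CellTiter-Glo ATP luminescence, read after 10 min at room temperature. Compound treatment of the cells lasted 48 or 72 hr at 37 degrees Celsius in a qHTS format.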

HEK293 = tested on: HEK293
Summary of the method: as §1

HaCat = tested on: HaCat
Summary of the method: as §1

KB-3-1 = tested on: KB-3-1
Summary of the method: as §1

NIH3T3 = tested on: NIH3T3
Summary of the method: as §1

Measured: max response
% is set by controls: 0 for no effect and ±100 for the full control effect.

CC1C2=CC(=O)OC2(O)CC2C1C(O)CC1C(C)(CO)CCCC21C (stereo not given)
inactive: CRL-7250 | HEK293 2.57% | HaCat | KB-3-1 0.829% | NIH3T3

C=C1CC[C@@]2(OC1)O[C@H]1CC3[C@@H]4CC=C5C[C@@H](O)C[C@@H](O[C@@H]6OC[C@H](O)[C@H](O)[C@H]6O[C@@H]6O[C@@H](C)[C@H](O)[C@@H](O)[C@H]6O)[C@]5(C)C4CC[C@]3(C)[C@H]1[C@@H]2C (stereo not given in full)
inactive: CRL-7250 | HEK293 -17.1% | HaCat | KB-3-1 | NIH3T3

CC(=O)OC1CCC2(C)C(CCC3(C)C2CC=C2C4CC(C)(C)CCC4(C)CCC23C)C1(C)C(=O)O (stereo not given)
inactive: CRL-7250 -8.32% | HEK293 | HaCat -5.03% | KB-3-1 3% | NIH3T3 3.68%

CC1=CCC[C@@H]2[C@@](C)(CCc3ccoc3)[C@H](C(=O)O)CC[C@@]12C
inactive: CRL-7250 -0.266% | HEK293 -0.612% | HaCat | KB-3-1 -0.465% | NIH3T3 -9.18%

COC(=O)C1=COC(O[C@@H]2O[C@H](CO)[C@@H](O)[C@H](O)[C@H]2O)[C@@H]2[C@@](C)(O)[C@@H](OC(=O)/C=C/c3ccccc3)C[C@]12O (stereo not given in full)
inactive: CRL-7250 1.9% | HEK293 -1.35% | HaCat | KB-3-1 | NIH3T3 4.01%

C[C@@H]1O[C@@H](OC[C@H]2O[C@@H](OCc3ccccc3)[C@H](O)[C@@H](O)[C@@H]2O)[C@H](O)[C@H](O)[C@H]1O
inactive: CRL-7250 | HEK293 -5.01% | HaCat | KB-3-1 -7.21% | NIH3T3 0.0365%

COC(=O)C1C(c2ccc(O)cc2)C(C(=O)O)C1c1ccc(O)cc1 (stereo not given)
inactive: CRL-7250 -7.64% | HEK293 -2.14% | HaCat | KB-3-1 7.92% | NIH3T3 -3.05%

C=C[C@H]1[C@H](O[C@@H]2O[C@H](CO)[C@@H](O)[C@H](O)[C@H]2O)OC=C(C(=O)OC)[C@H]1CC=O
inactive: CRL-7250 3.16% | HEK293 -0.876% | HaCat 4.35% | KB-3-1 | NIH3T3

COc1cccc(CN(C(=O)CC(C)(C)C)C2CC(C(=O)N3CCNCC3)N(Cc3ccc4c(c3)OCO4)C2)c1 (stereo not given)
inactive: CRL-7250 -4.46% | HEK293 -17.6% | HaCat | KB-3-1 | NIH3T3

CC1C2=CC(=O)OC2(O)CC2C1C(OC(=O)c1ccccc1)C(OC(=O)c1ccccc1)C1(O)C2(C)CCC(O)C1(C)C(=O)O (stereo not given)
inactive: CRL-7250 -2.75% | HEK293 3.81% | HaCat | KB-3-1 -1.08% | NIH3T3 -2.68%

C=C1CC[C@@]2(OC1)O[C@H]1CC3C4CC=C5C[C@@H](O[C@@H]6O[C@@H](C)[C@H](O)[C@@H](O)[C@H]6O)C[C@@H](O[C@@H]6O[C@H](C)[C@H](O)[C@H](O)[C@H]6O[C@@H]6O[C@@H](C)[C@H](O)[C@@H](O)[C@H]6O)[C@]5(C)C4CC[C@]3(C)[C@H]1[C@@H]2C (stereo not given in full)
inactive: CRL-7250 | HEK293 1.18% | HaCat -14.8% | KB-3-1 5.01% | NIH3T3

CC1(C)C[C@H](O)C[C@@]2(C)[C@H]1[C@H](O)C=C1COC(=O)[C@@]12O
inactive: CRL-7250 | HEK293 2.99% | HaCat | KB-3-1 | NIH3T3

CC(C)C1NC(=O)C2CCCN2C1=O (stereo not given)
inactive: CRL-7250 | HEK293 0.78% | HaCat | KB-3-1 | NIH3T3

CC(CC(C)O[C@@H]1O[C@H](CO)[C@@H](O)[C@H](O)[C@H]1O)OC(=O)/C=C/c1ccc(O)cc1 (stereo not given in full)
inactive: CRL-7250 2.71% | HEK293 -1.24% | HaCat | KB-3-1 | NIH3T3 3.43%

CSC(=O)OCC1=C[C@@H]2OC(=O)C3=CO[C@@H](O[C@@H]4O[C@H](CO)[C@@H](O)[C@H](O)[C@H]4O)[C@H]1[C@@H]32
inactive: CRL-7250 -1.2% | HEK293 -0.187% | HaCat | KB-3-1 | NIH3T3 1.53%

COc1ccc(CCC(=O)O)c(O[C@@H]2O[C@H](CO)[C@@H](O)[C@H](O)[C@H]2O)c1
inactive: CRL-7250 | HEK293 -2.75% | HaCat 3.93% | KB-3-1 -5.8% | NIH3T3

CC1=CC(=O)[C@]2(O[C@@H]3O[C@@H](C)[C@H](O)[C@@H](O)[C@H]3O)C=CO[C@@H](O[C@@H]3O[C@H](CO)[C@@H](O)[C@H](O)[C@H]3O)[C@H]12
inactive: CRL-7250 | HEK293 -3.6% | HaCat | KB-3-1 | NIH3T3
